Reference: paper PMC8384837, “Expanding the binding specificity for RNA recognition by a PUF domain”

What was measured:
Assay in all cases: yeast three-hybrid, YBZ-1, SC-Leu-His + 0.5 mM 3-AT, 4 days
Conditions in all cases: tags: N-Gal4 AD-HA kept; label: inside an RPR1-promoter hybrid RNA with tandem MS2 sites; ssRNA
PUM1 PUF domain R5-RQI = PUM1 PUF domain R5-RQI (Homo sapiens, UniProt Q14671 828-1176, C1007R;R1008Q;Q1011I)
How it was run: (§1)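 The interaction score is the log change in how often each variant appears, from input to selection. Frequencies came from PCR-amplified, Illumina-sequenced repeat regions of Pumilio-1 PUF domain libraries grown in strain YBZ-1 (LexA–MS2 coat fusion, HIS3 reporter) alongside matching RNA elements. Input plates were SC-Leu and selection plates were SC-Leu-His + 0.5 mM 3-AT, each for four days, and the log2 calculation used a pseudocount of 1 where a variant was absent.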

PUM1 PUF domain R5-KAE = PUM1 PUF domain R5-KAE (Homo sapiens, UniProt Q14671 828-1176, C1007K;R1008A;Q1011E)
Chain of PUM1 PUF domain R5-KAE (Q14671 828-1176 C1007K/R1008A/Q1011E): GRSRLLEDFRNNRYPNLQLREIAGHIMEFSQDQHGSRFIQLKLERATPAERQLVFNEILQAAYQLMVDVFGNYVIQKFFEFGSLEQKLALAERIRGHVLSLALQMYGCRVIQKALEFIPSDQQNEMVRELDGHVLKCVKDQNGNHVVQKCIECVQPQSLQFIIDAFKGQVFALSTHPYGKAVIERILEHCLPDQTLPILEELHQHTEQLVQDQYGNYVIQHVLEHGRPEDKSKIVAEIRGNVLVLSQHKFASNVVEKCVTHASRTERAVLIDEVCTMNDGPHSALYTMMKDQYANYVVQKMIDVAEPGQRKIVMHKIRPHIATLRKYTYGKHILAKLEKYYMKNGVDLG
How it was run: as §1

PUM1 PUF domain R5-MPR = PUM1 PUF domain R5-MPR (Homo sapiens, UniProt Q14671 828-1176, C1007M;R1008P;Q1011R)
Chain of PUM1 PUF domain R5-MPR (Q14671 828-1176 C1007M/R1008P/Q1011R): as the sequence (Q14671 828-1176 C1007K/R1008A/Q1011E) above, with K180M, A181P, E184R counted along it
How it was run: as §1

PUM1 PUF domain R3-RER = PUM1 PUF domain R3-RER (Homo sapiens, UniProt Q14671 828-1176, C935R;R936E;Q939R)
Chain of PUM1 PUF domain R3-RER (Q14671 828-1176 C935R/R936E/Q939R): as the sequence (Q14671 828-1176 C1007K/R1008A/Q1011E) above, with C108R, R109E, Q112R, K180C, A181R, E184Q counted along it
How it was run: as §1

PUM1 PUF domain R8-RWD = PUM1 PUF domain R8-RWD (Homo sapiens, UniProt Q14671 828-1176, N1122R;Y1123W;Q1126D)
Chain of PUM1 PUF domain R8-RWD (Q14671 828-1176 N1122R/Y1123W/Q1126D): as the sequence (Q14671 828-1176 C1007K/R1008A/Q1011E) above, with K180C, A181R, E184Q, N295R, Y296W, Q299D counted along it
How it was run: as §1

PUM1 PUF domain R1-KDS = PUM1 PUF domain R1-KDS (Homo sapiens, UniProt Q14671 828-1176, S863K;R864D;Q867S)
Chain of PUM1 PUF domain R1-KDS (Q14671 828-1176 S863K/R864D/Q867S): as the sequence (Q14671 828-1176 C1007K/R1008A/Q1011E) above, with S36K, R37D, Q40S, K180C, A181R, E184Q counted along it
How it was run: as §1

PUM1 PUF domain R4-PHK = PUM1 PUF domain R4-PHK (Homo sapiens, UniProt Q14671 828-1176, N971P;Q975K)
Chain of PUM1 PUF domain R4-PHK (Q14671 828-1176 N971P/Q975K): as the sequence (Q14671 828-1176 C1007K/R1008A/Q1011E) above, with N144P, Q148K, K180C, A181R, E184Q counted along it
How it was run: as §1

PUM1 PUF domain R4-APR = PUM1 PUF domain R4-APR (Homo sapiens, UniProt Q14671 828-1176, N971A;H972P;Q975R)
Chain of PUM1 PUF domain R4-APR (Q14671 828-1176 N971A/H972P/Q975R): as the sequence (Q14671 828-1176 C1007K/R1008A/Q1011E) above, with N144A, H145P, Q148R, K180C, A181R, E184Q counted along it
How it was run: as §1

Chain of PUM1 PUF domain R5-RQI (Q14671 828-1176 C1007R/R1008Q/Q1011I): as the sequence (Q14671 828-1176 C1007K/R1008A/Q1011E) above, with K180R, A181Q, E184I counted along it

GGCUAGAACUAGUGGAUCCCCCGGCGCCCGGCGGCUCGAGCCCGGGUAAGUGUUAAUAGUCUGCAUGCCGCCGGGCGCCAUGCCUGCAGGUCGACUCUAGAAAACAUG
binding signal (PUM1 PUF domain R5-RQI): 4.62 log2 enrichment (interaction score)
binding signal (PUM1 PUF domain R5-KAE): 2.99 log2 enrichment (interaction score)

GGCUAGAACUAGUGGAUCCCCCGGCGCCCGGCGGCUCGAGCCCGGGUAAGUGUCAAUAGUCUGCAUGCCGCCGGGCGCCAUGCCUGCAGGUCGACUCUAGAAAACAUG
binding signal (PUM1 PUF domain R5-RQI): 2.06 log2 enrichment (interaction score)
binding signal (PUM1 PUF domain R5-KAE): 3.8 log2 enrichment (interaction score)
binding signal (PUM1 PUF domain R5-MPR): 2.13 log2 enrichment (interaction score)

GGCUAGAACUAGUGGAUCCCCCGGCGCCCGGCGGCUCGAGCCCGGGUAAGUGUAAUUAGUCUGCAUGCCGCCGGGCGCCAUGCCUGCAGGUCGACUCUAGAAAACAUG
binding signal (PUM1 PUF domain R3-RER): 4.06 log2 enrichment (interaction score)

GGCUAGAACUAGUGGAUCCCCCGGCGCCCGGCGGCUCGAGCCCGGGUAAGUGUAAAUAGUCUGCAUGCCGCCGGGCGCCAUGCCUGCAGGUCGACUCUAGAAAACAUG
binding signal (PUM1 PUF domain R5-MPR): 1.45 log2 enrichment (interaction score)
binding signal (PUM1 PUF domain R8-RWD): 2.26 log2 enrichment (interaction score)

GGCUAGAACUAGUGGAUCCCCCGGCGCCCGGCGGCUCGAGCCCGGGUAAGUGUAAAUGGUCUGCAUGCCGCCGGGCGCCAUGCCUGCAGGUCGACUCUAGAAAACAUG
binding signal (PUM1 PUF domain R1-KDS): 2.77 log2 enrichment (interaction score)

GGCUAGAACUAGUGGAUCCCCCGGCGCCCGGCGGCUCGAGCCCGGGUAAGUGUAAAUCGUCUGCAUGCCGCCGGGCGCCAUGCCUGCAGGUCGACUCUAGAAAACAUG
binding signal (PUM1 PUF domain R1-KDS): 2.96 log2 enrichment (interaction score)

GGCUAGAACUAGUGGAUCCCCCGGCGCCCGGCGGCUCGAGCCCGGGUAAGUGUACAUAGUCUGCAUGCCGCCGGGCGCCAUGCCUGCAGGUCGACUCUAGAAAACAUG
binding signal (PUM1 PUF domain R4-PHK): 3.9 log2 enrichment (interaction score)
binding signal (PUM1 PUF domain R4-APR): 2.91 log2 enrichment (interaction score)

GGCUAGAACUAGUGGAUCCCCCGGCGCCCGGCGGCUCGAGCCCGGGUAAGCGUAAAUAGUCUGCAUGCCGCCGGGCGCCAUGCCUGCAGGUCGACUCUAGAAAACAUG
binding signal (PUM1 PUF domain R8-RWD): 2.45 log2 enrichment (interaction score)

GGCUAGAACUAGUGGAUCCCCCGGCGCCCGGCGGCUCGAGCCCGGGUAAGUGUAUAUAGUCUGCAUGCCGCCGGGCGCCAUGCCUGCAGGUCGACUCUAGAAAACAUG
binding signal (PUM1 PUF domain R4-APR): 2.82 log2 enrichment (interaction score)
